Assay results from paper PMC5540273 (PLoS ONE, 2017).

Experiments:
Details in all cases: concentration: 1 μM,replicates: in singlicate; n = 1
CDK8 = system: CDK8
CDK9 = system: CDK9
CDKL1 = system: CDKL1
CDKL2 = system: CDKL2
CDKL3 = system: CDKL3
CDKL5 = system: CDKL5
CHEK1 = system: CHEK1
CHEK2 = system: CHEK2
CIT = system: CIT
CLK1 = system: CLK1
CLK2 = system: CLK2
CLK3 = system: CLK3
CLK4 = system: CLK4
CSF1R-autoinhibited = system: CSF1R-autoinhibited
CSF1R = system: CSF1R
CSK = system: CSK
CSNK1A1L = system: CSNK1A1L
CSNK1A1 = system: CSNK1A1
CSNK1D = system: CSNK1D
CSNK1E = system: CSNK1E
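Also: KINOMEscan kinase panel screen.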

| Structure (SMILES) | %Inh (CDK8) [%] | %Inh (CDK9) [%] | %Inh (CDKL1) [%] | %Inh (CDKL2) [%] | %Inh (CDKL3) [%] | %Inh (CDKL5) [%] | %Inh (CHEK1) [%] | %Inh (CHEK2) [%] | %Inh (CIT) [%] | %Inh (CLK1) [%] | %Inh (CLK2) [%] | %Inh (CLK3) [%] | %Inh (CLK4) [%] | %Inh (CSF1R-autoinhibited) [%] | %Inh (CSF1R) [%] | %Inh (CSK) [%] | %Inh (CSNK1A1L) [%] | %Inh (CSNK1A1) [%] | %Inh (CSNK1D) [%] | %Inh (CSNK1E) [%] |
| --- | --- | --- | --- | --- | --- | --- | --- | --- | --- | --- | --- | --- | --- | --- | --- | --- | --- | --- | --- | --- |
| Cl.c1ccc(Oc2ccc(Nc3ccnc4cc(-c5ccc(CN6CCNCC6)o5)ccc34)cc2)nc1 [GW567142] | 0 | 0 | 0 | 0 | 0 | 0 | 5 | 82 | 9 | 25 | 0 | 15 | 0 | 0 | 43 | 72 | 0 | 0 | 16 | 40 |
| CS(=O)c1ccc(-c2coc3ccc(-c4n[nH]c(=O)o4)cc23)cc1 (centres unmarked) | 91.1 | 0 | 10 | 0 | 12 | 0 | 0 | 42 | 0 | 20 | 25 | 3 | 33 | 10 | 4 | 0 | 7 | 7 | 0 | 0 |
| CN1CCN(CCNc2nc3cc(Oc4ccc(NC(=O)Nc5cc(C(F)(F)F)ccc5F)cc4)ccc3[nH]2)CC1.Cl.Cl [GW768504] | 55 | 0 | 3 | 56 | 43 | 0 | 0 | 3 | 67 | 2 | 0 | 0 | 14 | 0 | 60 | 0 | 0 | 19 | 0 | 6 |
| O=C(Nc1cccc(C(F)(F)F)c1)c1cccc(Oc2ccc3nccn3n2)c1 | 0 | 0 | 14 | 18 | 0 | 3 | 0 | 0 | 13 | 7 | 0 | 0 | 4 | 16 | 100 | 0 | 0 | 0 | 11 | 0 |
| COC(=O)c1cccc(NC(=O)NC2CCN(c3ccnc(Nc4cc(OC)c(OC)c(OC)c4)n3)C2)c1 (centres unmarked) [GSK1379767] | 56 | 1 | 14 | 67 | 0 | 0 | 0 | 58 | 10 | 0 | 0 | 0 | 8 | 34 | 26 | 0 | 0 | 28 | 0 | 13 |
| COc1cccc(OC)c1C(=O)Nc1cccc(-c2nn3ccccc3c2-c2ccnc(Nc3cccc(F)c3)n2)c1 [GSK361065] | 0 | 0 | 15 | 6 | 3 | 0 | 13 | 0 | 36 | 21 | 21 | 0 | 0 | 4 | 60 | 18 | 0 | 25 | 9 | 64 |
| C[C@@H](Oc1cc(-n2cnc3cc(-c4cnn(C)c4)ccc32)sc1C(N)=O)c1ccccc1Cl [GSK580432] | 17 | 5 | 20 | 22 | 0 | 0 | 32 | 0 | 32 | 59 | 23 | 23 | 34 | 0 | 80 | 3 | 1 | 7 | 0 | 0 |
| C[C@@H]1CNc2c(sc3ccc4nc(-c5ccc(O)cc5)ccc4c23)C(=O)N1 | 63 | 67 | 15 | 0 | 5 | 0 | 0 | 54 | 54 | 97.3 | 98.2 | 50 | 95.7 | 7 | 4 | 0 | 84 | 95.4 | 63 | 55 |
| CNC(=O)c1ccccc1Nc1nc(Nc2cccc(CS(C)(=O)=O)c2)ncc1C.O=CO [GSK1520489] | 4 | 0 | 28 | 52 | 0 | 0 | 16 | 86 | 45 | 99.3 | 94.6 | 86 | 98.9 | 90 | 99.8 | 95.1 | 63 | 46 | 25 | 20 |
| CN1CCN(CCCNc2nccc(-c3c(-c4ccc(F)cc4)nn4cc(C(N)=O)ccc34)n2)CC1 [GW622475] | 19 | 3 | 5 | 31 | 92.6 | 0 | 0 | 1 | 95.2 | 19 | 0 | 0 | 12 | 0 | 22 | 11 | 52 | 95.7 | 97.4 | 99.7 |
